TRHR PAM = allosteric enhancers of human TRH receptor | P34981 | TRHR cells, fluo-8 calcium fluorescence, EC20 TRH enhancement | enhancement, % at 2 µM | 360,000 compounds, 0.66% hits | AID 493056; in the data active = enhancement above about 30%; note: 0% is about no effect
Target sequence (P34981 whole entry, looked up): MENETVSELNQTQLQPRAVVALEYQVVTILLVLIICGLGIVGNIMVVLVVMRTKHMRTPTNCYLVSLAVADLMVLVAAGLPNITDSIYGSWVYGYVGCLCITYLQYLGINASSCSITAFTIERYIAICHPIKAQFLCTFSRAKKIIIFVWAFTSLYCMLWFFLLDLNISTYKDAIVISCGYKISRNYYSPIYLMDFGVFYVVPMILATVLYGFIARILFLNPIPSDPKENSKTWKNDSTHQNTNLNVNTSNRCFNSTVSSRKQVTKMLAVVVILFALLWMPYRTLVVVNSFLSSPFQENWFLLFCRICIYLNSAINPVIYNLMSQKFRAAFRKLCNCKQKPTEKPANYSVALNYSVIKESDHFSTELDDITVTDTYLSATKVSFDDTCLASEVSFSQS
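TRHR-expressing cells loaded with fluo-8 calcium dye were read kinetically (ex 480/em 530) during compound addition, then stimulated with an EC20 of TRH (10 nM final). Enhancement of the Gq-mediated intracellular calcium response was scored.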
D1 agonist = human D1 receptor agonism; HEK293 T-REx D1 cells, calcium flux, agonist mode; activation, % at 2 µM; 360,000 compounds, 1% hits; AID 504660; note: 0% is about no effect
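Inducible HEK293 T-REx D1 cells, force-coupled to calcium signalling, were plated at 4000 cells/well with tetracycline and held overnight at 30 C. After no-wash calcium dye loading, compound-evoked calcium rise over 180 s flagged agonists.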
D1 antag = blocks dopamine activation of the human D1 receptor | AID 504652 | 360,000 compounds, 3.2% hits | activity change, negative = inhibition, % at 10 µM | HEK293 TREx D1 cells, calcium flux, dopamine EC80; hits give low values | P21728; in the data active = activity change below about -30%; note: % is set by controls: 0 for no effect and ±100 for the full control effect
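Cells carrying a force-coupled, tetracycline-inducible human D1 receptor report calcium flux. Each well gets a 10 s baseline, compound with 180 s monitoring, then an EC80 dopamine stimulus with a second 180 s kinetic read.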
D1 potentiator = human D1 dopamine receptor positive modulation. 360,000 compounds, 0.036% hits. AID 504651. P21728. potentiation, % at 10 µM. HEK293 TREx D1 cells, calcium flux, dopamine EC20 potentiation; in the data active = potentiation above about 30%; note: 0% is about no effect
TRHR agonist = TRH receptor (human) agonism. TRHR cells, calcium flux fluo-8, FDSS agonist mode. activation, % at 2 µM. 360,000 compounds, 0.18% hits; note: 0% is about no effect
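TRHR-expressing cells loaded with fluo-8 calcium dye; 23 nL library compound pin-transferred, kinetic FDSS fluorescence (Ex 480/Em 530) recorded about 180 s for agonist-induced calcium release, before a 10 nM TRH EC20 addition for potentiator mode.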
* marks the source's active call; other numbers are inactive results; nt = no result shown; ! = a repeat was not active. Rows were chosen to be rich in hits. Some 4.7% of all compounds tested hit in one or more screens of this group. Cut-off read from the data, not from the text of the source, unless noted: active = activation above about 30%; inactive = the rest.

SMILES | TRHR PAM | D1 agonist | D1 antag | D1 potentiator | TRHR agonist
CC(=O)c1c(N=CN(C)C)nc(C)nc1-c1ccccc1 | 7 | 0 | 17 | -3 | 0
O=C(CN1CCOCC1)N1CCc2ccccc2C(c2ccccc2)C1 (centres undefined) | -4 | 5 | 5 | 1 | 0
COc1cccc(-c2nc(NCc3ccccc3)c3ccccc3n2)c1O | 2 | 6 | 5 | -8 | -1
O=C(CN1CCN(C(=O)c2ccc(-c3nc4ccccc4s3)o2)CC1)Nc1ccc(F)cc1 | 3 | 8 | -7 | nt | 1
CCc1ccc(S(=O)(=O)Nc2ccc3oc(C)c(C(=O)OCCOC)c3c2)cc1 | 3 | 22 | -43* | 1 | 0
COc1ccc(/C=C/C(=O)c2ccccc2)cc1COc1ccc(F)cc1 | -5 | 17 | -33* | -6 | 4
Cc1ccc(S(=O)(=O)N2CCOCC2)cc1NC(=O)C1=NN(c2ccccc2)C(=O)CC1 | -6 | 2 | 2 | -4 | 0
O=C(CN(Cc1ccccc1)S(=O)(=O)c1cccc(C(F)(F)F)c1)NC1CCCCC1 | -9 | 5 | -31* | 1 | 1
CCOc1ccc(NC(=O)NC23CC4CC(CC(C4)C2)C3)cc1 | 9 | 13 | -31* | -6 | 1
CCOC(=O)c1c(C)[nH]c(C)c1S(=O)(=O)N1CCCC(C(=O)NCc2ccc(Cl)cc2)C1 (centres undefined) | 16 | 4 | -31* | 2 | 0
O=C(Nc1nccs1)c1cn(-c2ccccc2)nc1-c1ccncc1 | -6 | -2 | nt | -4 | 0
CCN(CC)c1ccc2cc(-c3nc(-c4ccc(Cl)cc4Cl)cs3)c(=O)oc2c1 | 0 | 119* | 22 | -2 | 22
O=C(CSc1ccc(Cl)cc1)c1ccco1 | 36* | 5 | -11 | -7 | 0
O=C(Oc1ccc(Br)cc1C(=S)N1CCOCC1)c1ccc([N+](=O)[O-])cc1[N+](=O)[O-] | 36* | -2 | -4 | 9 | 0
O=C(Cn1cc(C(F)(F)F)cc(Cl)c1=O)Nc1ccc(N2CCOCC2)cc1 | -3 | 5 | 2 | -3 | 1
O=C(c1ccc(-c2ccccc2)cc1)N1CCN(Cc2ccccn2)CC1 | -8 | 0 | -31* | -2 | 0
CCC(CC)C(=O)Nc1nnc(S(=O)(=O)Nc2ccc(OC)cc2)s1 | 2 | 2 | -3 | 3 | 1
COc1ccc(/C=C/C(=O)c2ccccc2)cc1Cn1nnc2ccccc21 | -6 | 3 | -31* | -2 | 1
Cc1nn(CC(=O)N2CCN(c3ccccc3)CC2)c(=O)c2cc3cc(F)ccc3n12 | -6 | 2 | -2 | -5 | 0
CNS(=O)(=O)c1cn(CC(=O)Nc2ccc(C)c(N(C)C)c2)cc1S(=O)(=O)NC | 5 | 2 | -7 | 0 | -1
CC(C)CNc1nc(NC(C)(C)C)nc(Oc2ccc(=O)n(-c3ccccc3)n2)n1 | 3 | 0 | 16 | 1 | -1
CCc1cccc(NC(=O)Nc2csc3c2CCCC3)c1 | 14 | 15 | -30* | -4 | 0
CCOC(=O)C1=C(C)NC(=O)NC1c1ccc2c(c1)OCO2 (centres undefined) | -2 | 13 | 1 | -5 | -2
C/C=C(/C)C(=O)O[C@@H]1c2cc3c(c(OC)c2-c2c(cc(OC)c(OC)c2OC)[C@@H](OC(C)=O)[C@@H](C)[C@H]1C)OCO3 | -7 | 3 | -62* | -3 | 0
COc1ccc(C(CC(=O)NCc2ccccc2Cl)N2Cc3ccccc3C2=O)cc1OC (centres undefined) | -4 | 1 | 8 | -3 | 1
SMILES | TRHR PAM | D1 agonist | D1 antag | D1 potentiator | TRHR agonist
COc1cc(Nc2cc(C)nc3ncnn23)cc(OC)c1OC | -25 | 0 | -31* | -14 | 0
Cc1onc(-c2ccccc2)c1C(=O)N1CCN(C(=O)c2ccco2)CC1 | 30* | 1 | -16 | 3 | 0
OCCNCc1cc(Br)ccc1OCc1ccc(Cl)cc1Cl | 2 | 38* | 1 | -4 | 0
CCOC(=O)c1c(C)sc(-c2c(-c3cc(C)ccc3C)[nH]c3c2c(=O)n(C)c(=O)n3C)c1O | -4 | 277* | 14 | 8 | -1
Cc1ccc(C)c2c1c1ccccc1n2C | 31* | 0 | 12 | -4 | 0
CCOC(=O)c1c(C)[nH]c(C)c1S(=O)(=O)N1CCC(C(=O)Nc2ccccc2CC)CC1 | 1 | 0 | -37* | 3 | 0
CCn1cc(C(=O)N2CCN(c3cccc(Cl)c3)CC2)c2cc(OC)c(OC)cc2c1=O | -5 | 4 | -53*! | 0 | -1
CCCS(=O)(=O)c1c(S(=O)(=O)CCC)c2cc(C(C)(C)C)ccn2c1C(=O)c1ccc(C)cc1 | -2 | 0 | 1 | 0 | 2
Cc1[nH]c2ccccc2c1/C=N/NC(=O)c1cc(-c2ccncc2)nc2ccccc12 | -8 | 1 | -43* | -17 | 0
c1ccc2c(c1)oc1c(NCC3CCCO3)ncnc12 (centres undefined) | 37* | 2 | 8 | -9 | 0
O=C(CSc1ccncc1)Nc1ccc2ccccc2c1 | -2 | 14 | -31* | -9 | 0
Cc1c(C(=O)NC(c2ccccn2)C(F)(F)F)oc2c(F)cccc12 (centres undefined) | -1 | 4 | 4 | -3 | 0
COC(=O)C(NC(=O)c1ccccc1Cl)(Nc1ncc(S(=O)(=O)c2ccc([N+](=O)[O-])cc2)s1)C(F)(F)F (centres undefined) | -6 | 26 | nt | -2 | 2
COC(=O)c1ccccc1NC(=O)CSc1ncccn1 | 0 | 4 | 5 | -7 | -1
C/C(=N/NC(=O)c1ccc(Cl)s1)c1cccnc1 | 22 | 7 | -48* | -11 | 2
COc1ccc(CNC(=O)C2CCN(C(=O)c3cccc(Cl)c3)CC2)cc1 | -10 | 2 | -35* | -7 | -1
CCOc1ccc(S(=O)(=O)N2CCOCC2)cc1NC(=O)CN1C(=O)NC(C)(c2ccccc2)C1=O (centres undefined) | 0 | 1 | 0 | -9 | 0
Cc1nn(CCc2nn[nH]n2)c2nc(-c3ccc(Br)cc3)cc(C(F)(F)F)c12 | -3 | 4 | -36* | -2 | -2
COc1cc(NC(=O)CN2C(=O)NC(c3ccccc3)(c3ccccc3)C2=O)cc(OC)c1 | 5 | 9 | -8 | 2 | 2
CCOC(=O)c1sc2nc(C)nc(NCc3ccc(F)cc3)c2c1C | 2 | 4 | 3 | 1 | 1
CCCN1C(=O)C2(c3ccccc31)c1c(oc3ccccc3c1=O)C(=O)N2CCO (centres undefined) | 4 | 0 | -9 | 1 | -1
C=C1C(=O)C=C2CN(C(=O)c3ccccc3)[C@@](Cc3ccc(F)cc3)(C(=O)OC)[C@@H]12 | 0 | 90* | -35* | 5 | 17
COc1ccc(N2C(=O)C3CCCN3C2=O)cc1 (centres undefined) | 4 | -1 | -34* | -2 | 0
CCC(C)(C)NC(=O)C(c1ccc(OC)cc1)N(Cc1cccs1)C(=O)CCC(=O)Nc1cc(C)on1 (centres undefined) | -3 | 0 | -35* | -9 | -1
